# Laboratory results taken from PubChem BioAssay AID1460 (National Center for Advancing Translational Sciences (NCATS), 2008).
# About 5,800 (2.1%) of roughly 270,000 compounds were called active. Another 16% or so got no clear call; they are omitted. For the sample, actives were picked, then their nearest neighbours and some compounds at random. Unmarked numbers belong to inactive results. Calls come from the whole dose curve; as a rule, active = well fitted inhibition curve with a large enough effect; inconclusive = small, poorly fitted or top-dose-only effect; inactive = flat fitted curve, though single readings scatter.
# Target: Microtubule-associated protein tau (Homo sapiens) (UniProt P10636)
# Sequence (P10636 561-689 P618L limits assumed): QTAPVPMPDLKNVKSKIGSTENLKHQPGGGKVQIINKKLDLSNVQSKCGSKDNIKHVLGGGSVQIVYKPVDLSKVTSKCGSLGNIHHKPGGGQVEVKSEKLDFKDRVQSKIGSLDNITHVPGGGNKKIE
# Experiment: qHTS for Inhibitors of Tau Fibril Formation, Thioflavin T Binding; note: nearly all actives have a fitted effect of over 55% in size
# Details: recombinant tau K18 P301L (four-repeat tau fragment), heparin-induced fibrillization, ThT fluorescence; series mostly up to 57.4 µM; activity, negative = inhibition: at the top concentration
# Summary of the method: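 Tau K18 P301L fragment (15 uM unlabeled plus 0.24 uM Alexa 594-labeled) in 100 mM sodium acetate pH 7 with compound, fibrillization induced by 20 uM heparin for 6 hr at 37 C. Thioflavin T (30 uM) added, fluorescence read after 1 hr (ex 450, em 510 nm).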
# % is set by controls: 0 for no effect and ±100 for the full control effect; potency is the fitted concentration of half-maximal effect.
Compound,"activity, negative = inhibition [%]",Potency
COc1cc(NC(=O)c2cc(C3CC3)nc3c2c(C)nn3-c2ccccc2)cc(OC)c1,-5.05,
CC(=O)N1CCCc2cc(S(=O)(=O)Nc3ccc(Cl)cc3F)ccc21,-5.83,
CCC(=O)Nc1ccc(C)cc1-c1nc2ccccc2n(Cc2ccccc2)c1=O,4.56,
Cc1ccc(-n2nc(C)c3c(C)cc(=O)n(CC(=O)Nc4ccc(C(C)C)cc4)c32)cc1,20.4,
COc1ccc(N2CCN(C3CC(=O)N(c4ccc5c(c4)OCCO5)C3=O)CC2)cc1 (stereo not given),-18.6,
O=C(CCC(=O)c1cccs1)NCc1ccccc1,0.274,
Cc1cccc(C2=N/C(=C/c3cccs3)C(=O)O2)c1,-11.6,
CNC(=O)CN1C(=O)c2cccnc2Sc2ccccc21,-4.1,
COc1ccccc1OCCNc1cc(N2CCOCC2)ccc1[N+](=O)[O-],,14.1 µM (active)
O=C(CCSCc1cccc(F)c1)NCc1ccccc1,12.1,
CCCS(=O)(=O)N1CCCC(C(=O)NCc2ccco2)C1 (stereo not given),-1.85,
CCc1nnc(NC(=O)c2nc3nccc(C)n3n2)s1,-0.231,
N#Cc1ccccc1Cn1cnc2nc3c(cc2c1=O)CCCC3,6.09,
COc1ccc2c(c1OC)C(=O)OC2c1c(O)nc(SC)n(-c2ccccc2)c1=O (stereo not given),-12.8,
Cc1ccc(C2C3=C(Nc4[nH]n(-c5ccccc5)c(=O)c42)c2ccccc2C3=O)cc1 (stereo not given),,7.94 µM (active)
COC(=O)CSc1nc(C)c2ccc(OC)cc2n1,-5.41,
CCOC(=O)c1c(NC(=O)c2ccc(S(=O)(=O)N3CCCC(C)C3)cc2)sc2c1CCN(C(C)C)C2 (stereo not given),-15.9,
COc1ccc(-c2nnc(SCC(=O)Nc3ccccc3C)o2)cc1OC,9.86,

Compound,"activity, negative = inhibition [%]",Potency
Nc1nc(-c2sc3nc4c(cc3c2N)CCCC4)nc(N2CCOCC2)n1,,3.55 µM (active)
Cc1nn(C)c2c1c(C(F)(F)F)cc(=O)n2C(C)C(=O)NCc1ccc(Cl)cc1 (stereo not given),-0.102,
COc1ccccc1NC(=O)c1cc(C2CC2)nc2c1c(C)nn2-c1ccc(C)cc1,-1.61,
COC(=O)C1=C(C)NC(=O)NC1/C=C/c1ccccc1 (stereo not given),-3.02,
Cc1c(C(=O)N2CCCC2)oc2c1-c1nn(CC(=O)NCc3ccc(OC(C)C)cc3)cc1CC2,-16.8,
CCOC(=O)Cc1csc(NC(=O)CSc2nc(C)cc(=O)[nH]2)n1,,28.2 µM (active)
COc1ccc(CNC(=O)C2=Cc3cccc(OC)c3OC2)cc1OC,-1.13,
c1ccc(CNc2ncnc3[nH]ncc23)cc1,3.06,
CN(C)c1ccc(/C=C/C(=O)c2ccc(O)cc2)cc1[N+](=O)[O-],,4.47 µM (active)
Cc1cccc(C(=O)Nc2nnc(Cc3c[nH]c4ccccc34)s2)c1,-17.2,
Cc1ccc(N2NC(=O)/C(=C/C=C/c3ccco3)C2=O)cc1C,,10 µM (active)
COCCn1c(C)cc(C2=NNC(=Nc3ccc(F)cc3)SC2)c1C,-6.48,
Cc1cc(C(=O)COC(=O)C2CC2)c(C)n1-c1ccc(F)cc1,-7.67,
C=CCNC(=S)NNC(=O)c1cc(Cl)ccc1OC,-14.5,
CCOc1ccccc1/C=c1\sc2nc(-c3ccco3)nn2c1=O,,22.4 µM (active)
CCC1S/C(=N/N=C/c2ccco2)NC1=O (stereo not given),0.34,
CC(CC(=O)O)C(=O)c1ccc(Cl)c([N+](=O)[O-])c1 (stereo not given),-0.522,
